Results as given in PubChem BioAssay (Tox21).
Several values for one entry are separate records, joined by “and”; a condition that tells them apart may be missing. Equal entries are not always repeated. Inconclusive results are not listed. More than one record can exist for a structure, and the calls need not agree. Activity calls are given as the source filed them. Unless noted, calls follow the shape of the dose curve; as a rule, active = well fitted inhibition curve with a large enough effect in the repeat runs; inconclusive = weak or mixed curves; inactive = no such curve, though single readings can be large or run the other way.

Assay: qHTS assay to identify small molecule antagonists of the estrogen related receptor (ERR) signaling pathway from Tox21 library (AID 1224848); also: nearly all actives have a fitted effect of over 50% in size; also: potency is read from the fitted curve at half-maximal effect
Conditions: ERR reporter cell line, luciferase antagonist mode, 18 h; series mostly up to 92.4 µM
Outline: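 Luminescent reporter read-out (ONE-Glo) from NTP's ERR cell line after 18 h treatment at 37 C with DMSO-dissolved Tox21 compounds; cells pre-plated 6 h beforehand at 2,000 per well.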
% is scaled to controls: 0 for no effect and ±100 for the full control effect.

| Compound | Potency | activity, negative = inhibition |
| --- | --- | --- |
| CCCC[N+](=O)[O-] | inactive |  |
| ClC(Cl)(Cl)Cl | inactive |  |
| CN(C)C(=O)Oc1cc(OC(=O)N(C)C)cc(C(O)CNC(C)(C)C)c1 (centres undefined) | inactive |  |
| O=C1C2CC=CCC2C(=O)N1SC(Cl)(Cl)Cl (centres undefined) | inactive and 30.1 µM (active) |  |
| CCCOC(=O)c1cncn1C(C)c1ccccc1 (centres undefined) | inactive |  |
| COc1ccc(CN2CCNCC2)c(OC)c1OC | inactive |  |
| CC(=O)OCC1=C(C(=O)O)N2C(=O)[C@@H](N)[C@H]2SC1 |  | 15.1% [at 19 µM] (inactive) |
| C=C1CC[C@@]2(O)[C@H]3Cc4ccc(O)c5c4[C@@]2(CCN3CC2CC2)[C@H]1O5 | inactive |  |

Assay: qHTS assay to identify small molecule agonists of the estrogen related receptor (ERR) signaling pathway from Tox21 library (AID 1224849; calls by dose curve; also: nearly all actives have a fitted effect of over 15% in size)
Conditions: ERR reporter cell line, ONE-Glo luciferase, 18 h; at 92.4 µM (top of the series) unless noted
Outline: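 We plated ERR reporter cells, waited 6 h, added compounds in DMSO by pin tool and incubated them 18 h at 37 C. ONE-Glo was then added and luminescence read after 30 min.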

| Compound | activity change, positive = activation |
| --- | --- |
| ClC(Cl)(Cl)Cl | -3.58% (inactive) |
| CN(C)C(=O)Oc1cc(OC(=O)N(C)C)cc(C(O)CNC(C)(C)C)c1 (centres undefined) | 0.805% [at 42.5 µM] (inactive) |
| CCCOC(=O)c1cncn1C(C)c1ccccc1 (centres undefined) | 0.709% [at 42.5 µM] (inactive) |
| COc1ccc(CN2CCNCC2)c(OC)c1OC | -10% [at 42.5 µM] (inactive) |
| CC(=O)OCC1=C(C(=O)O)N2C(=O)[C@@H](N)[C@H]2SC1 | 9.57% [at 19 µM] (inactive) |
| C=C1CC[C@@]2(O)[C@H]3Cc4ccc(O)c5c4[C@@]2(CCN3CC2CC2)[C@H]1O5 | 8.21% [at 42.5 µM] (inactive) |
